PubChem BioAssay (NCATS)
Results filed as inconclusive are left out. Entries that show only a call come without a potency. Values without a mark were called inactive. Active and inactive are the calls of the source. Calls follow the shape of the dose curve; as a rule, active = well fitted inhibition curve with a large enough effect; inconclusive = small, poorly fitted or top-dose-only effect; inactive = flat fitted curve, though single readings scatter. Where a SMILES comes first, the peptide text is derived from it. Bridges are numbered along the chain shown (N, C = ends). [ ]: non-standard residue; d: D form. NMeY = CN[CH](Cc1ccc(O)cc1)C(=O)O

Assay: P-glycoprotein substrates identified in KB-8-5-11 adenocarcinoma cell line, qHTS therapeutic library screen (AID 1346987); also: nearly all actives have a fitted effect of over 65% in size; as to activity change, negative = cytotoxicity: series mostly up to about 44 µM
Outline: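 P-gp-mediated resistance screen: KB-8-5-11 cells treated 72 h with compounds in dose-response. CellTiter-Glo viability.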
Potency is read from the fitted curve at half-maximal effect.

CC(C)=C/C=C\[C@H](C)[C@H]1CC[C@]2(C)C[C@@H]3C(C)=CC(=O)C3/C(CO)=C\C[C@@H]12 (stereo not given in full)
Potency: inactive

CC(=O)N1CCc2ccc(O)c(OC3OC(COC4OCC(O)(CO)C4O)C(O)C(O)C3O)c2C1Cc1ccc(O)cc1 (stereo not given)
Potency: inactive

COC(=O)C1=COC(O[C@@H]2O[C@H](CO)[C@@H](O)[C@H](O)[C@H]2O)[C@H]2[C@@H]1[C@H](OC(=O)CCc1ccc(O)cc1)C[C@]2(C)O (stereo not given in full)
Potency: inactive

C[C@H](NC(=O)CCc1nc2ccccc2c(=O)[nH]1)c1ccccc1
Potency: inactive

CCCNc1ccc2ncc(-c3ccc4[nH]ncc4c3)n2n1
Potency: 3.66 µM (active)

O=C1NC(Cc2ccccc2)C(=O)N2CCCC12 (stereo not given)
Potency: inactive

C=C(C(=O)OC)C1C(O)CC2(C)C(=O)CCC(O)(CO)C2C1O (stereo not given)
Potency: inactive

O=C(Nc1ccc(S(=O)(=O)C(F)(F)F)cc1)C1=CCN(c2ncccc2C(F)(F)F)CC1
Potency: 14.6 µM (active)

CC1=CC(=O)CC(C)(C)C1CCC(C)O[C@@H]1O[C@H](CO[C@@H]2OC[C@@H](O)[C@H](O)[C@H]2O)[C@@H](O)[C@H](O)[C@H]1O (stereo not given in full)
Potency: inactive

C/C=C/C=C/C(O)=C1\C(=O)[C@]2(C)C3C(C(=O)CC/C=C/C)=C(O)C4(C)C1[C@]1(C)O[C@@]4(O)[C@@]3(C)O[C@@]12O
Potency: inactive

Cn1nnc(-c2ccc(-c3ccc(N4C[C@H](CO)OC4=O)cc3F)cn2)n1
Potency: inactive

CC(O)/C=C/C1(O)C2(C)COC1(C)CC(O)C2 (stereo not given)
Potency: inactive

C[C@H]1CC(=O)Nc2cccc(-c3cnn(C(C)(C)C)c3)c2N1
Potency: inactive

CO[C@@H](C)Cn1c(=O)n(C)c2cnc3ccc(-c4cncc(C(C)(C)O)c4)cc3c21
Potency: 0.651 µM (active)

C=C(C)[C@@H]1CC[C@]2(C)CC[C@]3(C)[C@H](CC[C@@H]4[C@@]5(C)CC[C@@H](O)C(C)(C)[C@@H]5CC[C@]43C)[C@@H]12
Potency: inactive

COC(=O)C1=CO[C@@H](O[C@@H]2O[C@H](CO)[C@@H](O)[C@H](O)[C@H]2O)[C@@H]2C(CO)=CC[C@]12O
Potency: inactive

COc1ccc(CCC(=O)c2c(O)cc(O)cc2O[C@@H]2O[C@H](CO)[C@@H](O)[C@H](O)[C@H]2O)cc1
Potency: inactive

COc1c(Nc2ncc(Cl)c(N[C@H]3[C@@H](C(N)=O)[C@@H]4C=C[C@H]3C4)n2)ccc2c1CC[C@@H](N1CCOCC1)CC2
Potency: 8.2 µM (active)

C[C@@H]1CN(Cc2ncccn2)C[C@H]1c1nc2c(cnn2C2CCOCC2)c(=O)[nH]1
Potency: inactive

COCCOc1cnc2ccn([C@H](C)c3nnc4c(F)cc(-c5cnn(C)c5)cn34)c(=O)c2c1
Potency: inactive

CC(C)(O)c1ccc2c(c1)C(O)C[C@H]1[C@](C)(C(=O)O)CCC[C@]21C (stereo not given in full)
Potency: inactive

CN1CCN(Cc2ccc(-c3cnc4[nH]cc(-c5ccc6[nH]ccc6c5)c4c3)cc2)CC1
Potency: 7.31 µM (active)

COC(=O)c1ccnc(-c2cc(C(=O)NCCc3ccccc3)ccn2)c1
Potency: inactive

CN(C)c1nc(NC2CCC(NC(=O)c3ccc(F)c(F)c3)CC2)nc2ccccc12 (stereo not given)
Potency: 20.6 µM (active)

Cc1[nH]nc(C(F)(F)F)c1Cc1sc2c(c1C(=O)N1C[C@](C)(O)CO1)c(=O)n(C)c(=O)n2C(C)C
Potency: inactive

CC(C)[C@@](C)(O)[C@@H]1CN(c2nc(-c3[nH]nc4ncccc34)c(F)cc2Cl)CCN1
Potency: 6.51 µM (active)

Cc1cc(O)cc(O[C@@H]2O[C@H](CO)[C@@H](O)[C@H](O)[C@H]2O)c1
Potency: inactive

CCC(C)C1NC(=O)C2CCCN2C(=O)C(NC(C)=O)C(C)OC(=O)C(Cc2ccc(OC)cc2)N(C)C(=O)C2CCCN2C(=O)C(C(C)C)NC1=O (stereo not given) (Ac-TPIVP[NMeY](Me); ester 1-C; configuration not given here)
Potency: inactive

CC1(C)CC[C@]2(C(=O)O)[C@H](O)C[C@]3(C)C(=CCC4[C@@]5(C)CC[C@H](O[C@@H]6O[C@H](CO[C@@H]7OC[C@H](O)[C@H](O)[C@H]7O[C@@H]7OC[C@@H](O)[C@H](O)[C@H]7O)[C@@H](O)[C@H](O)[C@H]6O[C@@H]6O[C@H](CO)[C@@H](O)[C@H](O)[C@H]6O)C(C)(C)C5CC[C@]43C)[C@@H]2C1 (stereo not given in full)
activity change, negative = cytotoxicity: 6.47% [at 9.29 µM]

CC1OC(OC2C(C)OC(OC3C(O)C(CO)OC(O[C@H]4CC[C@@]5(C)C(CC[C@]6(C)C5CC=C5C7[C@@H](C)[C@H](C)CC[C@]7(C(=O)O)CC[C@]56C(=O)O)C4(C)C)C3O)C(O)C2O)C(O)C(O)C1O (stereo not given in full)
outcome: inactive [at 9.29 µM]
